# Results filed as inconclusive are left out. A number with no mark means an inactive call. Activity calls are given as the source filed them. Calls follow the shape of the full dose curve.
# Molecular target: Tyrosine-protein kinase ABL1 (Homo sapiens) (UniProt P00519)
# Assay: ABL1 kinase (ABL1-N-HiBiT) SDR gain of signal screen - plus ATP
# Conditions: purified ABL1-N-HiBiT enzyme, HiBiT luminescence with 50 uM ATP, 30 min; series mostly up to 57.5 µM; signal gain, positive = increase: at the top concentration
# From the text: National Center for Advancing Translational Sciences (NCATS),
# National Institute of Health (NIH), Maryland
# Discovery and optimization of novel protein-binding ligands underlies many of the methods and applications of biology, drug discovery, clinical diagnostics, and environmental toxicology. Assays for detecting the interaction of, for example, a molecule with a macromolecular target also referred to here as the target of interest (TOI) is dependent on a compatible output technology. Depending on the nature and knowledge surrounding the TOI, whether a receptor, enzyme, regulatory subunit or scaffold, or a sequence-defined nucleic acid folded into a complex tertiary structure, assay strategies can vary widely.
# Here we exploit ligand-biased changes in the structural dynamics of the target protein to control reporter alpha complementation allowing a non-competitive, non-functional, non-separation measure of ligand-target interaction.
# Secondly, we show the specificity and sensitivity of the SDR for the Abelson tyrosine kinase (ABL1) compared to the serine/threonine protein kinase A, using an enriched chemical library of 128 compounds selected, in part, for activity annotated with ABL1 kinase activity using the Pharos database (3).
# (1) A. S. Dixon et al., NanoLuc Complementation Reporter Optimized for Accurate Measurement of Protein Interactions in Cells. ACS Chem Biol 11, 400-408 (2016).
# Chemistry & Biology, 19, 1060 - 1072 (2012).
# (3) K. J. Kelleher et al., Pharos 2023: an integrated resource for the understudied human proteome. Nucleic Acids Res 51, D1405-D1416 (2023).
# PROTOCOL TABLE (as described by Inglese J, Shamu CE and Guy RK. 2007)
# SEQUENCE No. (e.g., 1, 2, 3, etc.); […] (e.g., C. elegans, Compounds, Incubation, Read, etc.); VALUE and DESCRIPTION.
# 1. Reagent. Dispense 4 uL ABL1-N-HiBiT enzyme per well at a final enzyme concentration of 10 nM in buffer with 50 uM ATP (SDR assay) into columns 2-48 of four replicate Greiner 1536-well white, solid bottom high base, medium plates per assay. Dispense respective buffer without enzyme at 4 uL/well in column 1 of assay plates using BioRaptr 2.
# 2. Compounds. Library compounds added at 23 nL/well by pin transfer. DMSO neutral control and imatinib positive control added at 25 nL/well, transfer by Mosquito dispenser.
# 3. Incubation. Incubate enzyme and compounds at room temperature for 30 min, protected from light.
# 4. Reagent. (SDR assay) Add 3 uL/well of Nano-Glo HiBiT reagent (Promega) to assay plates with ATP.
# 5. Incubation. (SDR assay) Incubate enzyme solution and HiBiT reagent at room temperature for 10 min, protect from light.
# 6. Detector. (SDR assay) Luminescence measured using CCD-based camera (ViewLux) with settings as follows: Exposure, 1 sec; Gain, High; Speed, Slow; Binning, 2X.
# Inglese J, Shamu CE and Guy RK, Reporting data from high throughput screening of small molecule libraries, Nature Chemical Biology, 2007, 3(8): 438-441. doi.org/10.1038/nchembio0807-438.
# Chain of Tyrosine-protein kinase ABL1 (Homo sapiens) (P00519 whole entry, looked up): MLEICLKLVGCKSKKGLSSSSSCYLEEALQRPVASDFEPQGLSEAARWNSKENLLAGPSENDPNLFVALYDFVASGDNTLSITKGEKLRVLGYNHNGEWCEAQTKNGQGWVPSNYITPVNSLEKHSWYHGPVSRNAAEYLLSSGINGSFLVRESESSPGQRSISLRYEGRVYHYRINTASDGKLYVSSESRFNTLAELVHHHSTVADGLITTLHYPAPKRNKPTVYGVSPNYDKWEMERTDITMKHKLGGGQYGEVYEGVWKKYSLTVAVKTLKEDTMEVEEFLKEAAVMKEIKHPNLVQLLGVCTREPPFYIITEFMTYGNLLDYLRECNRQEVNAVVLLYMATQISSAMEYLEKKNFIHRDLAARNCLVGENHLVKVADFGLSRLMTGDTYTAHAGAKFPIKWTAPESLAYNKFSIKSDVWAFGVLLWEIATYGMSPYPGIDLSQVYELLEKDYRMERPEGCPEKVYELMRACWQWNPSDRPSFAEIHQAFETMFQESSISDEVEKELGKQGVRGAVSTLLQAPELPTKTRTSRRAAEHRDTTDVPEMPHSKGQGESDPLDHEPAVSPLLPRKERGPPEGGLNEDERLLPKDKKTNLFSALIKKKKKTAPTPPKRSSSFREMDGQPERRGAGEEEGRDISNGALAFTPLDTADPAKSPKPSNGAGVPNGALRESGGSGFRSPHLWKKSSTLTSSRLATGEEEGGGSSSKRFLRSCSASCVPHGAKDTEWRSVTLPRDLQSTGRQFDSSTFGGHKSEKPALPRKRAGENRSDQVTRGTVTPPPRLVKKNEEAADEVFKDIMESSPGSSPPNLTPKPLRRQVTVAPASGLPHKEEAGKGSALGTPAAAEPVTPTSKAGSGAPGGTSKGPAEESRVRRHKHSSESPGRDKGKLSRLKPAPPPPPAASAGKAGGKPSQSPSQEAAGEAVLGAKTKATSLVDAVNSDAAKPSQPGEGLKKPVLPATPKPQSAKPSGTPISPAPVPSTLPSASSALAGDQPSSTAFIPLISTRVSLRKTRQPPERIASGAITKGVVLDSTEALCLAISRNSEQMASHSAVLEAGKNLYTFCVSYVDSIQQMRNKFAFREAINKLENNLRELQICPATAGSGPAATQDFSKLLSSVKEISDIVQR
Compound,"signal gain, positive = increase",Potency
N#Cc1ccc2ncnc(NCCc3ccccc3)c2c1,1.28%,–
O=C(NOCC(O)CO)c1cc(Br)c(F)c(F)c1Nc1ccc(I)cc1F (stereo not given),-8.89%,–
O=c1c(O)c(-c2ccc(O)c(O)c2)oc2cc(O)cc(O)c12,6.27%,–
C=CC(=O)N1CCC(Oc2cc3c(Nc4ccc(Cl)c(Cl)c4F)ncnc3cc2OC)CC1,5.97%,–
CCN(CC)CCOc1ccc(Nc2ncc3cc(-c4c(Cl)cccc4Cl)c(=O)n(C)c3n2)cc1,4.63%,–
COC(=O)Nc1ccc(-c2nc(N3CCOCC3)c3cnn(C4CCN(C(=O)OC)CC4)c3n2)cc1,-36.6%,–
CC[C@@](C)(Nc1ccnc(-c2c[nH]c3ncccc23)n1)C(=O)NCC(F)(F)F,–,11200 nM (active)
CN1CCN(CCCNc2ncc(Cl)c(-c3cc4c(C(=O)NC5CC5)cccc4s3)n2)CC1,1.32%,–
COc1ccc(CNC(=O)Nc2ncc([N+](=O)[O-])s2)cc1,-6.68%,–
Cc1c(Cl)cccc1S(=O)(=O)Nc1nc(NCCc2ccccc2)nc2c1CN(Cc1ccccc1)CC2,-8.84%,–
C[C@@H]1CCNC(=O)c2cc3ccc(C(=O)Nc4nc5ccccc5n4CCCN(C)C)cc3n21,4.51%,–
C[C@@H]1CN(CC(=O)Nc2ccc3c(c2)Cc2cccc(-c4cc(=O)cc(N5CCOCC5)o4)c2S3)C[C@H](C)O1,-5.71%,–
Cc1ccc(C(=O)Nc2ccc(CN3CCN(C)CC3)c(C(F)(F)F)c2)cc1C#Cc1cnc2[nH]ncc2c1,–,15.8 nM (active)
Cc1cc(Nc2ncc3cc(-c4c(Cl)cccc4Cl)c(=O)n(C)c3n2)ccc1F,2.99%,–
Cn1sc(=O)n(Cc2ccccc2)c1=O,-6.97%,–
Oc1ccc(-c2ccc(-c3cc(Nc4cccc(CNC5CC5)c4)n[nH]3)cc2)c(O)c1,14%,–
CCN1C(=O)CNc2ncc(-c3ccc(-c4ncn[nH]4)nc3C)nc21,3.79%,–
Cn1cc(-c2cc3c(N4CCN(c5ncc([C@@](C)(N)c6ccc(F)cc6)cn5)CC4)ncnn3c2)cn1,–,10300 nM (active)
CCCCCCCCCCCCc1ccc(S(=O)(=O)Nc2nncs2)cc1,-3.86%,–
C=CC(=O)Nc1cccc(Oc2nc(Nc3ccc(N4CCN(C)CC4)cc3OC)ncc2Cl)c1,0.255%,–

Compound,"signal gain, positive = increase",Potency
Cc1nc2ccc(-n3ncc(C(=O)c4cc5ccccc5[nH]4)c3N)cc2[nH]1,5.17%,–
COc1ccc2c(Oc3ccc(NC(=O)c4c(C)n(CC(C)(C)O)n(-c5ccccc5)c4=O)nc3)ccnc2c1,12.5%,–
Cc1cc(C)c(/C=C2\C(=O)Nc3ccccc32)[nH]1,-14.8%,–
CCNC(=O)Nc1ccc(-c2nc3c(c(N4CCOC[C@@H]4C)n2)CCN(c2ncccn2)C3)cc1,-2.51%,–
S=C(NCc1ccc2c(c1)OCO2)N1CCN(c2ncnc3c2oc2ccccc23)CC1,2.4%,–
COc1ccc(-n2c(C)c([N+](=O)[O-])c3ccc(O)cc32)cc1,-0.535%,–
C=CC(=O)N1CCC[C@@H](n2nc(-c3cccc(C(=O)Nc4ccc(C(C)C)c(C)c4)c3)c3c(N)ncnc32)C1,9.15%,–
CC1(C)OCCn2c1nc1c(N3CCOCC3)nc(-c3cnc(N)nc3)nc12,12.9%,–
COc1cc(N2CCN(C)CC2)ccc1Nc1nc(N)c(C(=O)c2c(Cl)cccc2Cl)s1,-8.77%,–
Cc1cccc(C)c1-n1c(=O)c2cnc(Nc3ccc(N4CCN(C)CC4)cc3)nc2n2c3ccccc3nc12,1.71%,–
CCOc1ccn(-c2ccc(F)cc2)c(=O)c1C(=O)Nc1ccc(Oc2ccnc(N)c2Cl)c(F)c1,–,15400 nM (active)
CN1CCN(c2ccc(Nc3ncc4cc(C#N)c(=O)n(C5CCCC5)c4n3)cc2)CC1,-21.5%,–
CC(C)(NS(=O)(=O)c1ccc2c(Cl)cnc(N=C(N)N)c2c1)C(=O)O,-4.64%,–
c1cc(-c2cc(C3CCNCC3)[nH]n2)ccn1,1.22% [at 28.8 µM],–
Nc1nc(Nc2ccc(S(N)(=O)=O)cc2)n(C(=S)Nc2c(F)cccc2F)n1,–,1260 nM (active)
Cc1cc(Nc2ncc3c(n2)N(C)C(=O)N(c2cc(NC(=O)c4cccc(C(F)(F)F)c4)ccc2C)C3)n(C)n1,16.5%,–
NC1CCC(Nc2nc(Nc3ccc(C(=O)N4CCCCC4)cc3)c3ncn(-c4cccc(F)c4)c3n2)CC1 (stereo not given),–,2110 nM (active)
COc1cc2ncnc(Oc3cccc(NC(=O)Nc4cc(C(C)(C)C(F)(F)F)on4)c3)c2cc1OC,–,1410 nM (active)
N#Cc1cccc(-c2c[nH]c3ncnc(N4CCOCC4)c23)c1,3.34%,–
Cc1[nH]c(/C=C2\C(=O)Nc3ccc(S(=O)(=O)Cc4c(Cl)cccc4Cl)cc32)c(C)c1C(=O)N1CCC[C@@H]1CN1CCCC1,-5.47%,–

# From PubChem BioAssay AID1963316 (National Center for Advancing Translational Sciences (NCATS), 2024)
